This note sets out measurements from PubChem BioAssay (Tox21).

Unmarked numbers belong to inactive results. Records with an inconclusive call do not appear. Calls of active or inactive are those of the source. Unless noted, the call rests on the fitted dose curve; in most records, active means well fitted curve in the direction sought with a large enough effect in the repeat runs; inconclusive means weak or mixed curves; inactive means no such curve, though single readings can be large; an effect the other way counts as inactive or inconclusive.

Assay [1] deals with Thyrotropin receptor (Homo sapiens) (UniProt P16473). Description: qHTS assay to identify small molecule agonists of the thyroid stimulating hormone receptor (TSHR) signaling pathway (AID 1224843; calls by dose curve; further: nearly all actives have a fitted effect of over 45% in size). The method, boiled down:
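HEK293 cells stably bearing the thyrotropin receptor were plated at 800 cells/well and challenged with compound (30 min, RT). Accumulated cAMP was quantified via cAMP-d2 competing for cryptate-tagged antibody.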
Background: qHTS replaces the single test concentration by a dilution series.

Assay [2] is described as follows: qHTS assay to identify small molecule agonists of the hypoxia (HIF-1) signaling pathway (AID 1224846; active means well fitted activation curve with a large enough effect in the signal ratio in the repeat runs, not every such curve was filed as active; the % refers to the signal ratio). In short, it runs like this:
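HRE-bla ME-180 cells (beta-lactamase reporter under hypoxia response element) were plated at 2,000 cells/well in medium with 0.5% dialyzed FBS, rested 5 hrs, then given compounds in DMSO for 17 hrs at 37C, 5% CO2. Reporter induction was read with CCF4-AM FRET substrate.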

Assay [3] in a line: qHTS assay to identify small molecule agonists of H2AX - cell viability counter screen (AID 1224847; calls by dose curve;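 further: wild-type CHO-K1 cells; top concentration of the series differs between compounds; nearly all actives have a fitted effect of over 30% in size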). In short, it runs like this:
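CHO-K1 wt, 1000 cells/well, o/n 37C; cpds 15 conc, 3 h 37C, 0.76% DMSO; CellTiter-Glo, 30 min RT, luminescence.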

Assay [4] in a line: qHTS RealTime-Glo MT Cell Viability Assay in HEK293 cells - 32 hour (AID 1224868). Further: nearly all actives have a fitted effect of over 50% in size. Further: potency means the concentration at half of the fitted maximal effect. The method, boiled down:
(§1)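 Cells + reagent dispensed (600 cells/well, HEK293) → 5 h at 37 C/5% CO2 → 23 nL compound in DMSO pinned → 40 h at 37 C → luminescence read at 0, 8, 16, 24, 32, 40 h.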

Assay [5] in a line: qHTS RealTime-Glo MT Cell Viability Assay in HepG2 cells - 40 hour (AID 1224870). Further: nearly all actives have a fitted effect of over 50% in size. The method, boiled down: (§2)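 Real-time viability: cells seeded at 600 per well together with NanoLuc and cell-permeant prosubstrate, compounds added after 5 h incubation. Luminescence tracked at 0, 8, 16, 24, 32 and 40 h of exposure.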
Assay [6] can be described thus: A CellTox Green Cytotoxicity Assay to monitor cytotoxicity in HEK293 cells - 40 hour (AID 1224871). Further: nearly all actives have a fitted effect of over 45% in size. The method, boiled down:
(§3)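 HEK293 cells premixed with CellTox Green dye were seeded at 600 cells/well and left 5 h at 37 C/5% CO2 before pin transfer of 23 nL compound in DMSO. Fluorescence from dye bound to dead-cell DNA was read during 40 h treatment.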

Assay [7] in a line: qHTS RealTime-Glo MT Cell Viability Assay in HEK293 cells - 16 hour (AID 1224872). Further: nearly all actives have a fitted effect of over 50% in size. Further: potency means the concentration at half of the fitted maximal effect. In short, it runs like this: as §1
The nature of assay [8]: qHTS RealTime-Glo MT Cell Viability Assay in HepG2 cells - 8 hour (AID 1224873). Further: nearly all actives have a fitted effect of over 55% in size. In short, it runs like this: as §2
The nature of assay [9]: qHTS RealTime-Glo MT Cell Viability Assay in HEK293 cells - 40 hour (AID 1224874). Further: nearly all actives have a fitted effect of over 50% in size. Further: potency means the concentration at half of the fitted maximal effect. To be noted: RealTime-Glo luminescence; max response: hits give low values. In short, it runs like this: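 HEK293 cells mixed with RealTime-Glo reagents (NanoLuc plus cell-permeant prosubstrate) at 600 cells/well, preincubated 5 h at 37 C/5% CO2, then given 23 nL compound in DMSO. Nonlytic luminescence from viable cells was read at 0, 8, 16, 24, 32 and 40 h.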

Assay [10] is described as follows: A CellTox Green Cytotoxicity Assay to monitor cytotoxicity in HEK293 cells - 24 hour (AID 1224875). Further: nearly all actives have a fitted effect of over 45% in size. In short, it runs like this: as §3
Assay [11] is described as follows: A CellTox Green Cytotoxicity Assay to monitor cytotoxicity in HepG2 cells - 16 hour (AID 1224876). Further: nearly all actives have a fitted effect of over 45% in size. The method, boiled down: (§4)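 HepG2 cells were seeded together with the CellTox Green dye at 600 cells/well, left 5 h at 37 C/5% CO2, then given compounds in DMSO. Fluorescence from dye bound to dead-cell DNA was read repeatedly over 40 h of treatment at 37 C.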
Assay [12] is described as follows: qHTS RealTime-Glo MT Cell Viability Assay in HepG2 cells - 32 hour (AID 1224877). Further: nearly all actives have a fitted effect of over 55% in size. The method, boiled down: (§5)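 Real-time, nonlytic viability: 600 HepG2 cells/well mixed with NanoLuc enzyme plus prosubstrate; 5 h settle, compound (DMSO) added by pintool; luminescence monitored over 40 h at 37 C.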
Assay [13] in a line: A CellTox Green Cytotoxicity Assay to monitor cytotoxicity in HepG2 cells - 24 hour (AID 1224878). Further: nearly all actives have a fitted effect of over 45% in size. In short, it runs like this: as §4
The nature of assay [14]: A CellTox Green Cytotoxicity Assay to monitor cytotoxicity in HepG2 cells - 40 hour (AID 1224879). Further: nearly all actives have a fitted effect of over 40% in size. In short, it runs like this:
as §4

Assay [15] is described as follows: qHTS assay to identify small molecule antagonists of the estrogen related receptor (ERR) signaling pathway from Tox21 library (AID 1224848). Further: nearly all actives have a fitted effect of over 50% in size. In short, it runs like this:
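Reading was by luminescence 30 min after ONE-Glo addition. Before that, ERR cells at 2,000 per well had rested 6 h at 37 C/5% CO2 and then received pin-tooled compounds in DMSO for 18 h at 37 C.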

Assay [16] can be described thus: qHTS assay to identify small molecule agonists of the estrogen related receptor (ERR) signaling pathway from Tox21 library (AID 1224849; calls by dose curve; further: nearly all actives have a fitted effect of over 15% in size). As to conditions: ERR reporter cell line, ONE-Glo luciferase, 18 h; at 92.4 µM (top of the series) unless noted. The method, boiled down:
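ERR reporter cell line (NTP) seeded, rested 6 h at 37 C/5% CO2, then pinned with Tox21 compounds in DMSO. After 18 h at 37 C, ONE-Glo luciferase luminescence was read following 30 min at room temperature.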

Assay [17] is described as follows: qHTS RealTime-Glo MT Cell Viability Assay in HepG2 cells - 24 hour (AID 1224867). Further: nearly all actives have a fitted effect of over 50% in size. The method, boiled down: as §5
A short description of assay [18]: A CellTox Green Cytotoxicity Assay to monitor cytotoxicity in HEK293 cells - 0 hour (AID 1224869). Further: nearly all actives have a fitted effect of over 50% in size. In short, it runs like this: as §3
A short description of assay [19]: qHTS assay to identify small molecule agonists of the hypoxia (HIF-1) signaling pathway - cell viability counter screen (AID 1224844; calls by dose curve; further: nearly all actives have a fitted effect of over 50% in size). In short, it runs like this: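 HRE-bla ME-180 cells in medium with 0.5% dialyzed FBS were preincubated 5 hrs at 37C, exposed to compounds for 17 hrs, then viability was read as CellTiter-Glo luminescence after 30 min at room temperature, in the reporter wells.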

A short description of assay [20]: qHTS assay to identify small molecule agonists of H2AX (AID 1224845; active means well fitted activation curve with a large enough effect in the signal ratio in the repeat runs, not every such curve was filed as active; the % refers to the signal ratio). The method, boiled down: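 Phospho-H2AX Ser139 measured by HTRF (ex 320 nm; em 665 and 620 nm) after 24 hr antibody incubation. Compounds, 15 concentrations, 0.76% DMSO, were applied to CHO-K1 cells for 3hr at 37C before lysis.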
On the % scale 0 is the no-effect control and ±100 the full control effect.

Sequence of Thyrotropin receptor (Homo sapiens) (P16473 whole entry, looked up): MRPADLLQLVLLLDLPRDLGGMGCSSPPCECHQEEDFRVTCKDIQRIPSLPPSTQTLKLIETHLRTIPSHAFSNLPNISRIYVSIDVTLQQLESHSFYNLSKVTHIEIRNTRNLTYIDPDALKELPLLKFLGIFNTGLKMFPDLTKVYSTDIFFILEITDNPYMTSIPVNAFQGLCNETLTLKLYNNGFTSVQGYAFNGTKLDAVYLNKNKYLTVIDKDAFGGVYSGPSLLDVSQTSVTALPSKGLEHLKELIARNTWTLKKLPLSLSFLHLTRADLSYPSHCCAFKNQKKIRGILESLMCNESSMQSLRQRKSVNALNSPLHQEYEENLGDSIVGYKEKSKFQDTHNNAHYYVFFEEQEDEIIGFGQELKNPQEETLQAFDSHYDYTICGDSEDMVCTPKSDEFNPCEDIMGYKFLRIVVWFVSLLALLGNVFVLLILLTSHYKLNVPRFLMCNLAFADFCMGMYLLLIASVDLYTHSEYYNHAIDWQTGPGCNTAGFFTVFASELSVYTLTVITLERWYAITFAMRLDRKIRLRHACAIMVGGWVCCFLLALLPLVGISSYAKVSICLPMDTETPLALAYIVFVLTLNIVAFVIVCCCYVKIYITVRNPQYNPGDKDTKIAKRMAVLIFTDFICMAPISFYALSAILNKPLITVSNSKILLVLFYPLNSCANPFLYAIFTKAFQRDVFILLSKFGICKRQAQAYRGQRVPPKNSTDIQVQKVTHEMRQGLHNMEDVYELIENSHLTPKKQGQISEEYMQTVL

`COc1ccnc2c1CCCCC2S(=O)c1nc2ccccc2[nH]1` (stereo not drawn): the Potency result in assay [1], in [3], in assay [5], in assay [6], in assay [10] and in assay [11] was “inactive” throughout. Moreover, the Potency result in assay [12], in assay [13] and in assay [14] was “inactive” throughout. The call in assay [2] and in assay [8] was inactive. Further, the results for the Potency in assay [4], in assay [7] and in assay [9] were 7.56 µM (active), 9.52 µM (active) and 7.56 µM (active), respectively.

For `Cc1nc(C)c(C)nc1C`, the Potency result in assay [1], in assay [3], in [15], in assay [4], in [18] and in [5] was “inactive” throughout. For the same molecule, the Potency entry in assay [6], in assay [7], in [10], in [11], in assay [12] and in assay [13] was “inactive” each time. The Potency entry in [14] is “inactive”. The molecule was called inactive in assay [2], in [17] and in assay [8]. The activity change, positive = activation in assay [16] is -0.837%. Moreover, the max response in assay [9] is -5.51%.

In the case of `O=S(=O)(O)c1cc(Cl)c(Cl)cc1Cl`, the Potency entry in assay [1], in assay [3], in [4], in assay [5], in [6] and in [7] was “inactive” each time. The Potency result in assay [10], in assay [12] and in [14] was “inactive” throughout. Moreover, the molecule was classed as inactive in assay [2], in assay [17] and in assay [8]. Moreover, in assay [9], the max response is -19.4%.

`CC(CN=Cc1ccccc1O)N=Cc1ccccc1O` (stereo not drawn): the Potency entry in assay [19], in [20], in assay [3], in [4], in [18] and in assay [5] was “inactive” each time. The Potency result in [6], in [7], in [10], in [11], in assay [12] and in assay [13] was “inactive” throughout. The Potency entry in [14] was “inactive”. For the same molecule, the call in assay [2], in assay [17] and in assay [8] was inactive. Moreover, the max response in [9] was 0.376%.

In the case of `CC(C)(C)c1ccc(CCC=O)cc1`, the Potency result in assay [19], in assay [20], in assay [3], in assay [4], in [18] and in assay [5] was “inactive” in each case. In addition, the Potency result in assay [6], in assay [7], in assay [10], in [11] and in assay [12] was “inactive” throughout. The molecule was called inactive in assay [2], in [17] and in [8]. Also, the max response in [9] is 3.22%.

`CC(C)Cc1nccs1`: the Potency entry in assay [1], in assay [3], in assay [4], in assay [18], in [5] and in assay [6] was “inactive” in each case. Moreover, the Potency result in assay [7], in [10], in [11], in assay [12] and in [14] was “inactive” throughout. Moreover, the outcome in assay [2], in assay [17] and in assay [8] was inactive. In addition, in [9], the max response is 3.56%.

`O=C(O)CCc1nc2ccccc2[nH]1`: the Potency result in assay [19], in assay [20], in assay [3], in [4], in assay [5] and in [6] was “inactive” in each case. In addition, the Potency result in [7], in assay [10], in assay [11], in assay [12], in assay [13] and in assay [14] was “inactive” in each case. Besides, the outcome in assay [2], in [17] and in assay [8] was inactive. For the same molecule, the max response in assay [9] is 11%.

For the molecule `CC/C=C\CCO`, the Potency entry in assay [19], in assay [20], in assay [3], in [15], in [4] and in [18] was “inactive” throughout. The Potency result in assay [6], in assay [7], in assay [10], in assay [11], in assay [12] and in assay [13] was “inactive” throughout. Moreover, the Potency entry in assay [14] was “inactive”. For the same molecule, the call in [2], in assay [17] and in assay [8] was inactive. Also, the activity change, positive = activation in [16] is 0.448%. Besides, the max response in [9] was 15.9%.

Consider `O=C(OCCN1CCOCC1)c1cccnc1Nc1cccc(C(F)(F)F)c1`, for which the Potency result in [1], in assay [20], in assay [3], in assay [18], in assay [5] and in assay [6] was “inactive” in each case. For the same molecule, the Potency result in assay [10], in assay [11], in [12], in [13] and in assay [14] was “inactive” each time. For the same molecule, the call in assay [17] and in assay [8] was inactive.

`O=C(O)c1ccc(O)c(O)c1`: the Potency entry in [1], in assay [3], in [4], in assay [18], in [5] and in assay [6] was “inactive” each time. For the same molecule, the Potency entry in assay [7], in assay [10], in [11], in [12], in assay [13] and in assay [14] was “inactive” throughout. Also, the molecule was called inactive in assay [2], in assay [17] and in assay [8]. Further, in assay [9], the max response is -5.14%.

On to `O=c1c2ccccc2oc2ccccc12`, for which the Potency entry in assay [19], in [20], in assay [3], in [4], in assay [18] and in assay [5] was “inactive” in each case. Moreover, the Potency result in assay [10], in assay [11], in assay [12], in assay [13] and in assay [14] was “inactive” in each case. Further, the outcome in [2], in [17] and in [8] was inactive. Further, in assay [9], the max response was -17.5%.

Take `O=C(OC1C[C@H]2CC[C@@H](C1)[N+]21CCCC1)C(O)(c1ccccc1)c1ccccc1` (stereo partly drawn): the Potency entry in assay [1], in [20], in assay [4], in [5], in [6] and in [7] was “inactive” throughout. Moreover, the Potency entry in [10], in assay [11], in assay [12], in assay [13] and in assay [14] was “inactive” each time. Moreover, the outcome in assay [17] and in assay [8] was inactive. The max response in assay [9] was 0.515%.

`CC1=C(C)C(=O)C(C(CCCCCC(=O)O)c2ccccc2)=C(C)C1=O` (stereo not drawn): the Potency result in assay [19], in assay [20], in assay [3], in assay [4], in assay [18] and in assay [10] was “inactive” in each case. Further, the Potency entry in assay [11], in assay [12], in assay [13] and in [14] was “inactive” each time. For the same molecule, the molecule was called inactive in assay [2], in assay [17] and in assay [8]. For the same molecule, the max response in [9] was 3.36%.
